From PubChem BioAssay
The source made the active and inactive calls.

How the values were obtained:
[1] = binders of probe aFSTL3 on microarray, primary screen, stem cell growth factor project, biochemical, small-molecule microarray, fluorescence 635/667 (AID 1064); settings: higher = more signal;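 note: measures binding of the biotinylated anti-FSTL3 antibody to printed compounds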
[2] = binders from COS7 lysate, DM2A8 probe, primary screen, torsin A project, cell lysate, small-molecule microarray, fluorescence 635/667 (AID 1065); settings: higher = more signal, COS7 lysate expressing mutant human TOR1A
[3] = binders of probe aFGF2 on microarray, primary screen, stem cell growth factor project, biochemical, small-molecule microarray, fluorescence 635/667 (AID 1067); settings: higher = more signal;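 note: measures binding of biotinylated aFGF2 protein to printed compounds on slides; z-score merges feature fluorescence and signal-to-noise across triplicate slides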
[4] = binders of probe aFGF10 on microarray, primary screen, stem cell growth factor project, biochemical, small-molecule microarray, fluorescence 635/667 (AID 1071); settings: higher = more signal;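 note: score merges 667 nm spot intensity and signal to noise from triplicate slides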
[5] = biological target: Neurogenic locus notch homolog protein 2 (Homo sapiens) (UniProt Q04721); experiment: Notch2 binders on small-molecule microarrays, primary screen, biochemical, small-molecule microarray, 635 nm fluorescence, stem cell growth factors (AID 1073); settings: Notch2 binding, higher = more signal
[6] = biological target: Pro-neuregulin-1, membrane-bound isoform (Homo sapiens) (UniProt Q02297); experiment: NRG1 binders on small-molecule microarrays, primary screen, psychiatric disease protein project, biochemical, small-molecule microarray, fluorescence 635/667 (AID 1075); settings: NRG1 binding, 635 nm fluorescence, higher = more signal;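 note: score combines 667 nm spot fluorescence with signal to noise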
Chain of Pro-neuregulin-1, membrane-bound isoform (Homo sapiens) (Q02297 whole entry, looked up, the tested form may be a part, canonical isoform): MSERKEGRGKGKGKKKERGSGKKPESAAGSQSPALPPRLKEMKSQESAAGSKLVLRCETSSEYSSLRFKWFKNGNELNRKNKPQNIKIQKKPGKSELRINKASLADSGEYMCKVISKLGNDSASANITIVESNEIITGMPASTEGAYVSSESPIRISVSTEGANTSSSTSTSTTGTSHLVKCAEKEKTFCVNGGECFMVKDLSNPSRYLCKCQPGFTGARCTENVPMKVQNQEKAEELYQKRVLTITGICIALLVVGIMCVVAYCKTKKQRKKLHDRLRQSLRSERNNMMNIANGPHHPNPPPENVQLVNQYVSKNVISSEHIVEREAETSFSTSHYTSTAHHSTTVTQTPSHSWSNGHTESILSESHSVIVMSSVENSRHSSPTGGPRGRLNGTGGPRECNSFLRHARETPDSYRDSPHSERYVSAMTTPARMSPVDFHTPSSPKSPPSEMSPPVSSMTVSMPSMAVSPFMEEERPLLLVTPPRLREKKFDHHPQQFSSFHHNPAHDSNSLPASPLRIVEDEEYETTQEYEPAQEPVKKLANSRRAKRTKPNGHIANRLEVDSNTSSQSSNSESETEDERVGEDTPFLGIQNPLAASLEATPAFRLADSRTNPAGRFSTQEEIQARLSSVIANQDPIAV

[7] = test system: Neuregulin-1 EGF-like domain; experiment: binders of neuregulin-1 EGF-like domain, primary screen, biochemical, small-molecule microarray, 635 nm fluorescence (AID 1081); settings: small-molecule microarray binding, higher = more signal;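 note: binding of the protein to compounds printed on small-molecule microarray slides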
[8] = FRG1 promoter luciferase signal modulators, primary screen, FRG1 inhibition for FSHD, cell-based, C2C12 myotubes, firefly/Renilla luciferase, luminescence (AID 1084); settings: higher = more signal, called active from +8 up or from −8 down
[9] = binders of probe aFST on microarray, primary screen, stem cell growth factor project, biochemical, small-molecule microarray, fluorescence 635/667 (AID 1086); settings: higher = more signal;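 note: score merges 667 nm fluorescence with signal-to-noise of each printed compound spot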
[10] = binders of probe aHhip on microarray, primary screen, stem cell growth factor project, biochemical, small-molecule microarray, fluorescence 635/667 (AID 1087); settings: higher = more signal;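 note: score merges spot fluorescence at 667nm with spot signal to noise ratio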
[11] = test system: PRMT1 (protein arginine N-methyltransferase 1); experiment: PRMT1 binders on small-molecule microarrays, primary screen, biochemical, small-molecule microarray, 635 nm fluorescence (AID 1088); settings: small-molecule microarray binding, higher = more signal;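 note: binding of Prmt1 protein to compounds spotted on small-molecule microarray slides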
[12] = yeast growth modulation, basal conditions, primary screen, YJM789 clinical isolate, OD600, 24 h (AID 1089);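 note: growth of clinical yeast isolate S. cerevisiae YJM 789 seeded 1000 cells per well; test concentration not given here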; settings: S. cerevisiae YJM789 growth, higher = more signal, called active from +8 up or from −8 down
[13] = fission yeast growth modulation, primary screen, strain 972, OD600, 24 h, no modulator (AID 1090);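 note: basal condition with compound alone and no growth modifier present; test concentration not given here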; settings: S. pombe 972 growth, higher = more signal, called active from +8 up or from −8 down
[14] = S. cerevisiae growth modulation with rapamycin, primary screen, strain BY4716, OD600, 96 h (AID 1091); settings: higher = more signal, called active from +8 up or from −8 down; note: test concentration not given here
[15] = biological target: Torsin-1A-interacting protein 2 (Homo sapiens) (UniProt Q8NFQ8); experiment: LULL1 binders on small-molecule microarray, primary screen, cell lysate, human LULL1 lysate, 635/667 nm fluorescence (AID 1092); settings: hLULL1 lysate binding, 635 nm fluorescence, higher = more signal;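 note: probe is lysate of COS7 cells overexpressing human LULL1; score merges per-feature 667 nm fluorescence with signal-to-noise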
Chain of Torsin-1A-interacting protein 2 (Homo sapiens) (Q8NFQ8 whole entry, looked up): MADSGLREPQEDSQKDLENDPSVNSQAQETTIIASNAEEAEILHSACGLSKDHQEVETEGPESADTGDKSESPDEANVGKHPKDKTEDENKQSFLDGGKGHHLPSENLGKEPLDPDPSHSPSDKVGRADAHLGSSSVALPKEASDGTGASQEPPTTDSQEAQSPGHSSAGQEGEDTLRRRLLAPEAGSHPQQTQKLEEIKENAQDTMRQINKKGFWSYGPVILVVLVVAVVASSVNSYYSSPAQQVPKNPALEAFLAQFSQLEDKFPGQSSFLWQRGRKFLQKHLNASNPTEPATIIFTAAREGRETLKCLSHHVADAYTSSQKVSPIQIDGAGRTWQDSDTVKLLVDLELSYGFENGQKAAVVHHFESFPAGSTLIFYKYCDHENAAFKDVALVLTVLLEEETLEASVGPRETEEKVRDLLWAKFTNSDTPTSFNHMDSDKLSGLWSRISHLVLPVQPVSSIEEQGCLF

[16] = E. coli growth modulation, two-sided OD650, primary screen, E. coli filamentation project, strain DRC41, 24 h (AID 1093); settings: OD650, 24 h, higher = more signal, called active from +8 up or from −8 down;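 note: MC1000 strain lacking acrAB efflux and sulA so SOS filamentation is blocked; test concentration not given here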
[17] = small-molecule microarray binders of probe aLefty2, primary screen, biochemical, biotinylated probe, 635/667 nm fluorescence (AID 1094); settings: higher = more signal;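 note: score merges spot fluorescence near 667 nm with spot signal-to-noise ratio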
[18] = test system: Noggin (protein binding on small-molecule microarray); experiment: Noggin binders on small-molecule microarray, primary screen, biochemical, 635/667 nm fluorescence (AID 1095); settings: 635 nm fluorescence, higher = more signal;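 note: score merges 667 nm feature fluorescence with signal to noise over triplicate slides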
[19] = biological target: Neurogenic locus notch homolog protein 3 (Homo sapiens) (UniProt Q9UM47); experiment: NOTCH3 binders on small-molecule microarray, primary screen, biochemical, 635/667 nm fluorescence (AID 1096); settings: NOTCH3 binding, 635 nm fluorescence, higher = more signal
Chain of Neurogenic locus notch homolog protein 3 (Homo sapiens) (Q9UM47 whole entry, looked up): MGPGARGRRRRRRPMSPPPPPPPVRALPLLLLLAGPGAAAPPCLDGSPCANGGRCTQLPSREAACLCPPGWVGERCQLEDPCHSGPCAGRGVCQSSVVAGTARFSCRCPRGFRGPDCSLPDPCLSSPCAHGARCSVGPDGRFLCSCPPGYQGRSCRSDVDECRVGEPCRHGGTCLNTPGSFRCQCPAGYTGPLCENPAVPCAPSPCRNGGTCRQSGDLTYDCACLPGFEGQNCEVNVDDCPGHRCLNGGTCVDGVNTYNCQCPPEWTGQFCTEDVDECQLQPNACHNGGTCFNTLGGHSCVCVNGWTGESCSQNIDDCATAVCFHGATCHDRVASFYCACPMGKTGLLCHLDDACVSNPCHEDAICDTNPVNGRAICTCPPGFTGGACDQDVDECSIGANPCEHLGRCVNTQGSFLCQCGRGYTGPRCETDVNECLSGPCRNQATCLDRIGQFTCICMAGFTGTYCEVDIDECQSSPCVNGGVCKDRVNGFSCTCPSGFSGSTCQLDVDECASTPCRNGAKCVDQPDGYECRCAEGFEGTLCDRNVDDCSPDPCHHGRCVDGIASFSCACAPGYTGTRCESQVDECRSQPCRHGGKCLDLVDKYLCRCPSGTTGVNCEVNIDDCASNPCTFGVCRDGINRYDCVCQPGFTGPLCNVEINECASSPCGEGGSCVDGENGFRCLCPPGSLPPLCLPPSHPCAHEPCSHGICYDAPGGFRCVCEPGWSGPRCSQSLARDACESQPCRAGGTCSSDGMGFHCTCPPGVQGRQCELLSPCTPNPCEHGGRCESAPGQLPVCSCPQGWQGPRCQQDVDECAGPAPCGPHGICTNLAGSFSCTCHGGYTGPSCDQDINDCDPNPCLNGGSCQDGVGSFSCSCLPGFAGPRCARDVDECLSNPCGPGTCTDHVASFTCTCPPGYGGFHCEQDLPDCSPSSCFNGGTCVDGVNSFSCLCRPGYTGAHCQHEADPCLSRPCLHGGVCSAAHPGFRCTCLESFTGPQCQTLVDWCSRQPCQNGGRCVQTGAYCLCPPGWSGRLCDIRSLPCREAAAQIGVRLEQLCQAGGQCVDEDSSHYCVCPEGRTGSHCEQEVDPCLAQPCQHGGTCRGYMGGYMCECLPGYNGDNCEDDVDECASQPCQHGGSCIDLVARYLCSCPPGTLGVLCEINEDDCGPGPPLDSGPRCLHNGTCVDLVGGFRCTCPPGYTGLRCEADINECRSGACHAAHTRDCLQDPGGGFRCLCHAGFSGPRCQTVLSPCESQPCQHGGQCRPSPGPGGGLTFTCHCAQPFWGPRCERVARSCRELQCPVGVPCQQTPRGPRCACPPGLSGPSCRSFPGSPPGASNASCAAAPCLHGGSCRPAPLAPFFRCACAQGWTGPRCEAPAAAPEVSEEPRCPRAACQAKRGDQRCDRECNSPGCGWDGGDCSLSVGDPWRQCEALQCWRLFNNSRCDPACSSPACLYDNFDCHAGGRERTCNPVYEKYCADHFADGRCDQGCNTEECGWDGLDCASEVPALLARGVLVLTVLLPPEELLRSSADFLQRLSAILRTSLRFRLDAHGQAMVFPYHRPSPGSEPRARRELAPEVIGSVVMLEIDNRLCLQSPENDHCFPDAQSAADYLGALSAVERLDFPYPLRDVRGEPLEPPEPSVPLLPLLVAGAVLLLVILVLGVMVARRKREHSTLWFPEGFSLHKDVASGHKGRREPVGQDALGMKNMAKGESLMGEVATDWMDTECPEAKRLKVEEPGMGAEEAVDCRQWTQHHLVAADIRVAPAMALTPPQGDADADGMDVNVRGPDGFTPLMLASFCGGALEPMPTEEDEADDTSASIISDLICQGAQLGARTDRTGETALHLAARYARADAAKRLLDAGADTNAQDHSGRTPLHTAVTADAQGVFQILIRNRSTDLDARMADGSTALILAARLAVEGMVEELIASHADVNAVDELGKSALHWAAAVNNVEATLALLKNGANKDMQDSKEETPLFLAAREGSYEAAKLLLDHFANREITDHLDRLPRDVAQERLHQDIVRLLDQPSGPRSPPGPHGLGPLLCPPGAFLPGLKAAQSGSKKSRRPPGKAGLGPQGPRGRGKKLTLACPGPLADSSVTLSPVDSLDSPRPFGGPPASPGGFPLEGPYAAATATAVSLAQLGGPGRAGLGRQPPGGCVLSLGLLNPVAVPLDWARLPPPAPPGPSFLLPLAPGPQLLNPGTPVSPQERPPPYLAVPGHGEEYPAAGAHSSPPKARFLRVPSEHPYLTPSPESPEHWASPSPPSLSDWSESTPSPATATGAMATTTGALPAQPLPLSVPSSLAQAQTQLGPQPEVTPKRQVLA

[20] = small-molecule microarray binders of probe aEGFR, primary screen, biochemical, biotinylated probe, 635/667 nm fluorescence (AID 1097); settings: higher = more signal;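 note: probe is a biotinylated anti-EGFR antibody binding compounds printed on slides; score combines fluorescence near 667 nm and signal to noise of each spot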

SMILES | composite z-score [1] | composite z-score [2] | composite z-score [3] | composite z-score [4] | composite z-score [5] | composite z-score [6] | composite z-score [7] | z-score [8] | composite z-score [9] | composite z-score [10] | composite z-score [11] | z-score [12] | z-score [13] | z-score [14] | composite z-score [15] | z-score [16] | composite z-score [17] | composite z-score [18] | composite z-score [19] | composite z-score [20]
C=CCC(OC(C)=O)[C@@H]1[C@@H](N(Cc2cccc3ccccc23)C(=O)Cc2ccc(F)cc2)c2cc(OCCCO)ccc2N1C(=O)c1ccc(-c2ccccc2)cc1 (stereo not given in full) | 0.873 | -0.302 | -0.0427 | -0.387 | -0.648 | -0.61 | -0.802 | -1.83 (inactive) | 0.392 | -0.14 | -0.325 | -0.256 (inactive) | -0.277 (inactive) | 0.18 (inactive) | 0.451 | 0.125 (inactive) | 0.125 | -0.556 | -1.37 | 0.0457
CC(C)CNC(=O)[C@@]1(C)c2ccccc2C(=O)N(Cc2cc(C(F)(F)F)cc(C(F)(F)F)c2)[C@H]1c1ccc(CO)cc1 | 0.0317 | 0.0213 | -0.178 | -0.278 | -0.474 | -0.12 | 0.492 | -1.43 (inactive) | -0.635 | 0.0156 | 1.3 | -0.721 (inactive) | 0.4 (inactive) | -0.699 (inactive) | 1.16 | 0.497 (inactive) | 0.0481 | -0.558 | -0.966 | -0.1
COCCOC(=O)N1C(=O)[C@@]2(c3cc(C#CCCO)ccc31)[C@H](C(=O)N1CCCCCCC1)[C@H]1C(=O)O[C@H](c3ccccc3)[C@H](c3ccccc3)N1[C@@H]2c1ccccc1OCCO | 3.32 | 0.659 | 0.688 | 0.473 | 1.43 | 1.85 | 1.18 | 0.253 (inactive) | 3.07 | 0.891 | 1.54 | 0.658 (inactive) | -2.09 (inactive) | 1.93 (inactive) | 4 | -0.452 (inactive) | 1.47 | 1.76 | 1.07 | 0.89
CCCCC(=O)N(CCN1CCOCC1)[C@@H]1CC(C(=O)NCCO)=C[C@H](Oc2c(I)cc(CO)cc2OC)[C@H]1O | -0.725 | 0.151 | -0.146 | 0.511 | 0.555 | 0.171 | 0.384 | 0.912 (inactive) | 0.0126 | -0.549 | 0.729 | 0.0164 (inactive) | -0.393 (inactive) | 0.0883 (inactive) | 0.322 | 1.3 (inactive) | -0.301 | 0.26 | 0.232 | -0.152
C=CCC(OC(C)=O)[C@@H]1[C@@H](N(Cc2cccc3ccccc23)C(=O)c2ccc(-c3ccccc3)cc2)c2cc(OCCCO)ccc2N1C(=O)c1ccc(-c2ccccc2)cc1 (stereo not given in full) | -0.0061 | 0.356 | -0.06 | 0.0099 | 0.369 | 0.0975 | -0.453 | -0.774 (inactive) | 0.392 | 0.0274 | -0.0425 | -1.05 (inactive) | -0.0057 (inactive) | -0.415 (inactive) | 0.549 | -1.02 (inactive) | -0.0179 | -0.63 | -0.234 | -0.106
C=C/C=C/[C@@H]1C(=C)CN([C@@H](Cc2ccccc2)C(=O)OC)[C@H]1[C@@H](O)Cc1ccccc1 | -0.252 | 0.814 | -0.109 | 0.34 | 0.186 | 0.404 | 1 | -0.661 (inactive) | 0.101 | -0.0645 | 1.44 | -0.03 (inactive) | -1.63 (inactive) | 0.415 (inactive) | 1.57 | 0.85 (inactive) | -0.0975 | 0.0905 | 0.731 | -0.0228
COc1ccc([Si](C)(C)[C@H]2[C@H](CCO)O[C@@]3(C(=O)N(Cc4ccc(N5C(=O)c6ccccc6Oc6ccccc65)cc4)c4ccccc43)[C@@H]2C)cc1 | 0.603 | -0.352 | -0.081 | 0.251 | -0.389 | 0.0473 | 0.644 | -3.69 (inactive) | -0.601 | -0.284 | 0.263 | 2.1 (inactive) | -1.25 (inactive) | 22.7 (active) | 0.822 | 0.511 (inactive) | 0.0004 | -1.01 | -0.532 | 0.0125
COc1ccc(C(=O)Nc2cccc(CN3C(=O)[C@]4(O[C@H](CCn5cc([C@H](O)c6ccccc6)nn5)[C@@H]([Si](C)(C)c5ccc(OC)cc5)[C@@H]4C)c4ccccc43)c2)cc1 | 0.243 | -0.505 | -0.0709 | 0.266 | -0.122 | 1.04 | 0.933 | -0.454 (inactive) | 0.0644 | -0.0618 | 0.682 | -0.228 (inactive) | -1.99 (inactive) | 0.678 (inactive) | 1.38 | 1.48 (inactive) | -0.0674 | 0.383 | 0.889 | -0.128
COCCOC(=O)N1C(=O)[C@@]2(c3cc(C#CC4(O)CCCCCC4)ccc31)[C@H](C(=O)N1CCN(c3ncccn3)CC1)[C@H]1C(=O)O[C@H](c3ccccc3)[C@H](c3ccccc3)N1[C@@H]2c1ccccc1OCCO | -0.215 | 0.825 | -0.0195 | 0.452 | 1.08 | 0.239 | 1.05 | 0.041 (inactive) | 0.474 | 0.0515 | 1.2 | 2.56 (inactive) | 2.26 (inactive) | 7.55 (inactive) | 1.79 | -0.267 (inactive) | -0.0795 | 1.04 | 1.08 | 0.0436
COc1ccc([Si](C)(C)[C@H]2[C@H](CCO)O[C@@]3(C(=O)N(Cc4ccccc4)c4ccc(N5CCOC5=O)cc43)[C@@H]2C)cc1 | -0.226 | 0.0044 | -0.126 | 0.522 | 0.591 | 0.872 | 0.828 | -2.79 (inactive) | 0.135 | -0.226 | 1.13 | 0.948 (inactive) | -0.0089 (inactive) | 16.7 (active) | 1.64 | 0.147 (inactive) | -0.0769 | 0.517 | 1.12 | -0.0152
O=C(NCCN1CCOCC1)[C@@H]1c2ccccc2C(=O)N(Cc2ccccc2)[C@H]1c1ccc(CO)cc1 | 0.39 | -0.334 | -0.175 | -0.961 | -0.913 | 1.77 | 1.1 | -0.508 (inactive) | -0.0557 | -0.312 | -0.845 | -0.0009 (inactive) | 0.253 (inactive) | -0.412 (inactive) | 0.0893 | 0.311 (inactive) | -0.129 | 0.278 | -0.036 | -0.204
